Only some compounds are listed: those with a hit (about 2.2% of all), similar ones and a draw of the others.
FAS TE block = FAS thioesterase domain inhibitors, primary screen, biochemical, fluorescence intensity, uHTS; Fatty acid synthase (Homo sapiens), P49327; recombinant FAS-TE, OMFH fluorogenic substrate, fluorescence endpoint; inhibition, % at 15 µM; actives 0.67% (n = 360,000); AID 602261, 2012;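 active means compounds whose normalised, plate-corrected inhibition of enzyme fluorescence in the single-dose primary screen is 50% or more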
H9c2 protect = cardioprotection against H2O2-induced cell death, primary screen, uHTS, H9c2 cells, ATPLite luminescence; actives 0.63% (n = 360,000); protection from H2O2 cell death, % at 20 µM; AID 588492, 2011; H9c2 cardiomyocytes, H2O2 injury protection, 2 h;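 active means compounds giving at least 50% protection of heart cells from peroxide-induced death in the single-dose screen, raw or plate-pattern-corrected value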
PLC-beta3 inh = human PLC-beta3 inhibitors, primary screen, biochemical, fluorescence; 1-phosphatidylinositol 4,5-bisphosphate phosphodiesterase beta-3 (Homo sapiens), Q01970; Purified PLC-beta3, fluorogenic substrate; inhibition, % at 12.2 µM; actives 0.18% (n = 370,000); in the data active means inhibition above about 11%
Target sequence (Q01970 whole entry, looked up): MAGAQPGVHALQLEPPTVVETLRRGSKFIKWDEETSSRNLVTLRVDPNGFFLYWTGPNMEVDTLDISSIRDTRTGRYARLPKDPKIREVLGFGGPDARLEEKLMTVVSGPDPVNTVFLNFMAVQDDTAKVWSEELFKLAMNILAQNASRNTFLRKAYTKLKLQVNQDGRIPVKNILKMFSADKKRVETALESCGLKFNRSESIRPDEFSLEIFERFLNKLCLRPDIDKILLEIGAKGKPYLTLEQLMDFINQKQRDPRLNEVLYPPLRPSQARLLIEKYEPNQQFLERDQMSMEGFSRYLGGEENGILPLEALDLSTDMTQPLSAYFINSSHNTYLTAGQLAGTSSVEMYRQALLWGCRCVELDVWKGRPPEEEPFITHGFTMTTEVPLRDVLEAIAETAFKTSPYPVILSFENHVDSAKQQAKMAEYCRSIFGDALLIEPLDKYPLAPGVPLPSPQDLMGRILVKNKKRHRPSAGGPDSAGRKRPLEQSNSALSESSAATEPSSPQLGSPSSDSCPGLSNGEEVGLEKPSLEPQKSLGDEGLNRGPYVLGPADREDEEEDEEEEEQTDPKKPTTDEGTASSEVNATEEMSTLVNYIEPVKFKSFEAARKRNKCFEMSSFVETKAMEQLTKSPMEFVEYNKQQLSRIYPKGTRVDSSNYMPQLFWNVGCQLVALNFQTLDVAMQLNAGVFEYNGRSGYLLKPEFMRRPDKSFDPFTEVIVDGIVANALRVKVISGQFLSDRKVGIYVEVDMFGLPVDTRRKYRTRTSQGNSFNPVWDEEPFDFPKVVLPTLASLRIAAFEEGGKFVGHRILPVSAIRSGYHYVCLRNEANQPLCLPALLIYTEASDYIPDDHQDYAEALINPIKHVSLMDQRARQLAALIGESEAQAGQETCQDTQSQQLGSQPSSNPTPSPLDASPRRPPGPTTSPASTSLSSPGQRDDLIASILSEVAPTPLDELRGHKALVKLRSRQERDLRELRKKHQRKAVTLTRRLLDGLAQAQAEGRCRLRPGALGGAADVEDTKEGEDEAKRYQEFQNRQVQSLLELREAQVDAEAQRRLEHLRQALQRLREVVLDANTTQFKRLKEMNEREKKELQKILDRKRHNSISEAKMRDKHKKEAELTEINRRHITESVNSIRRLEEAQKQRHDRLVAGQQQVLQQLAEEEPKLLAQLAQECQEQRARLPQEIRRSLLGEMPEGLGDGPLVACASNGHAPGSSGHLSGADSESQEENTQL
PLC-gamma1 inh = PLC-gamma1 enzyme inhibitors, primary screen, biochemical, fluorescence, purified enzyme. 1-phosphatidylinositol 4,5-bisphosphate phosphodiesterase gamma-1 (Homo sapiens), P19174. fluorogenic substrate. inhibition, % at 12.2 µM. actives 0.84% (n = 370,000). AID 720700, 2013; in the data active means inhibition above about 9.5%
Large screens that a line does not name were inactive.

Cc1cn(C2OC(COC(=O)c3ccccc3)C(O)C2O)c(=O)[nH]c1=O (stereo unspecified)	none
C=CCN(Cc1ccc(OC)cc1OC)C(C#CCCCC)c1ccccc1 (stereo unspecified)	none (no result: FAS TE block, H9c2 protect)
C[C@@H]1CN([C@@H](C)CO)C(=O)c2cc(Br)cnc2O[C@@H]1CN(C)C(=O)c1ccc(F)cc1	none (no result: FAS TE block, H9c2 protect)
COc1ccccc1NS(=O)(=O)c1cc(NC(=O)Nc2ccc(Cl)cc2Cl)ccc1N1CCCCC1	none
COc1ccc(C(=O)N2CCCC2)cc1S(=O)(=O)N1CCC(C)CC1	PLC-beta3 inh 11
COc1cc(/C=N/NC(=O)c2cc(-c3c(C)nn(-c4ccccc4)c3C)n[nH]2)ccc1O	H9c2 protect 51.3
COc1cc(O)c(C=NN2C(=O)CSC2=S)c(OC)c1	H9c2 protect 62
CCN(C(=O)[C@H]1CC(=O)O[C@@H]1c1ccccc1)c1ccccc1	none (no result: FAS TE block, H9c2 protect)
CC(C)CNC(=O)OCc1cn(Cc2ccc(Cl)cc2)nn1	none (no result: FAS TE block, H9c2 protect)
O=C1OCCN1C(=O)[C@H]1[C@H](c2ccc([N+](=O)[O-])cc2)C(c2cccc(Cl)c2)=NN1c1ccccc1	FAS TE block 89
CC(=O)c1ccc(N2CCN(C(=O)C3CCCN(c4ncnc5c4nc4n5CCCCC4)C3)CC2)cc1 (stereo unspecified)	H9c2 protect 54.8
CCN(c1ccc(NC(=O)COC(=O)c2ccc([N+](=O)[O-])o2)cc1)C(C)C	H9c2 protect 61
CCCCC(=O)N(C)c1c(C)nc2ccc(C(=O)N3CCN(S(=O)(=O)CC)CC3)cn12	none
COC(=O)c1ccc(N/C(=N/S(=O)(=O)c2ccccc2)c2ccccc2)cc1	none
COc1ccc(S(=O)(=O)N2CCCCCC2)cc1NC(=O)CN1C(=O)CNC1=O	PLC-gamma1 inh 11.2
CCOC(=O)c1c2ccc(OCC(=O)NN)cc2n2ccccc12	none
COc1cc(/C=C/c2nc(-c3ccccc3O)n[nH]2)cc(OC)c1OC	H9c2 protect 66
COCCNC(=S)N(C)[C@H]1C[C@H]2c3[nH]c4c(-c5ccc6c(c5)OCO6)cccc4c3CCN2C(=O)[C@H]1[C@H](C)O	none (no result: FAS TE block, H9c2 protect)
O=C(Cn1nnc(-c2ccc(N3CCOCC3)cc2)n1)c1ccccc1	none (no result: FAS TE block, H9c2 protect)
CC(C)c1[nH]nc2c1C(c1ccccc1)NC2=O (stereo unspecified)	none (no result: FAS TE block, H9c2 protect)
O=C(C[C@@H]1C[C@@H]2c3cc(NS(=O)(=O)c4ccc(F)cc4)ccc3O[C@@H]2[C@H](CO)O1)NCc1ccc(Oc2ccccc2)cc1	PLC-gamma1 inh 9.6
COc1ccc(C2/C=C\CN(S(=O)(=O)c3ccc(C)cc3)CC(=O)N2Cc2ccc(F)cc2)cc1 (stereo unspecified)	none
C[C@@H](C(=O)Nc1nc(-c2ccccn2)cs1)N1C(=O)C2CCCCC2C1=O (stereo partly specified)	H9c2 protect 94.9
O=C(c1ccccc1)c1ccc(OCC(O)CNCc2ccc(F)cc2)cc1 (stereo unspecified)	none
CCOC(=O)c1nc(Nc2ccc(C(C)=O)cc2)c2ccccc2n1	H9c2 protect 82.3
COc1ccc(S[C@]2(C(=O)N3CCN(c4ncccn4)CC3)CC(=O)N(c3ccc(OC)cc3)[C@@H]2c2ccc(OC)cc2)cc1	none (no result: FAS TE block, H9c2 protect)
COc1cccc(-c2nc3c(c(SCC(=O)N4CCOCC4)n2)Cc2c(CO)cnc(C)c2O3)c1	H9c2 protect 72 (no result: PLC-beta3 inh, PLC-gamma1 inh)
COc1ccc(C2/C=C\CN(S(=O)(=O)c3cccc4cccnc34)CC(=O)N2Cc2ccc(F)cc2)cc1 (stereo unspecified)	H9c2 protect 50
OC(c1ccccc1)(c1ccccc1)C1CCN(CCCNc2ccc(C(F)(F)F)cc2)CC1	none (no result: FAS TE block, H9c2 protect)
CCOC(=O)N1CCN(C(=O)C[C@H]2C[C@@]3(C(=O)OC)C(=C[C@H](C(C)(C)C)O[C@@H]3C)N(Cc3cccc4ccccc34)C2=O)CC1	none (no result: FAS TE block, H9c2 protect)
Cc1ccc(NC(=O)CCC(=O)N/N=C/c2cc([N+](=O)[O-])ccc2O)cc1	H9c2 protect 64.0
Cc1cccc(S(=O)(=O)NC(=O)C2(C)CCN2C(=O)CC2CCCCC2)c1 (stereo unspecified)	none
CC(C)(C)c1ccc(S(=O)(=O)NCC(=O)N2CCN(c3ncccn3)CC2)cc1	none (no result: FAS TE block, H9c2 protect)
Cc1nn(-c2ccccc2)c(C)c1-c1cc(C(=O)N/N=C/c2ccc(O)cc2)[nH]n1	H9c2 protect 56.5
Cc1cccc([C@@H]2[C@@H]3C(=O)N(Cc4ccccc4)C(=O)[C@@H]3[C@]3(Cc4ccccc4)C(=O)N(c4ccccc4)C(=O)N23)c1	FAS TE block 92
Cc1cc(C)cc(NC(=O)Cn2nnc(C(=O)NCc3ccc(F)cc3)c2N)c1	none
Cc1sc2nc(SCC(=O)N3CCCC3)[nH]c(=O)c2c1C	H9c2 protect 79.5
C=CC[C@H](CC(=O)N(CCO)Cc1ccccc1)C(=O)N[C@@H](COC(=O)[C@H](CC=C)CC(=O)OC(C)(C)C)Cc1c[nH]c2ccccc12	none
Oc1ccc2oc3c(c2c1/C=N/n1cnnc1)CCCC3	H9c2 protect 59.5
O=C(COC(=O)CNC(=O)c1ccccc1F)NC12CC3CC(CC(C3)C1)C2	PLC-gamma1 inh 12
C=CC[C@@H](CC(=O)N(CCO)Cc1ccccc1)C(=O)N[C@H](COC(=O)[C@@H](CC=C)Cc1ccc(F)cc1)c1ccccc1	none
O=C(Cn1nc(C(=O)O)c2ccccc2c1=O)c1c[nH]c2ccccc12	H9c2 protect 57.1
Cc1cc(N=Cc2cc(Br)ccc2O)no1	H9c2 protect 57.1
COc1ccccc1[C@@H]1C(c2cccc(C)c2)=NN(c2ccccc2)[C@H]1C(=O)N1CCOC1=O	FAS TE block 74
COc1ccc(-n2c(SCc3cccc4ccccc34)nnc2-c2ccccc2)cc1	none (no result: FAS TE block, H9c2 protect)
C[C@@H]1ON(C)[C@H]2C[C@H]3c4cc(-c5cccc(Cl)c5)ccc4CCN3C[C@@H]12	none (no result: FAS TE block, H9c2 protect)
O=C(CSc1ccccc1)N/N=C/c1ccccc1O	H9c2 protect 51
O=c1nc(N/N=C/c2ccccn2)cn[nH]1	H9c2 protect 55
COc1ccc(NC(=O)C[C@H]2C(=O)N(C3CCCCC3)C[C@@H]2C)cc1	none
O=c1cc(-c2ccncc2)oc2ccccc12	H9c2 protect 53
O=C(CCSCCC(=O)NN=Cc1ccccc1O)NN=Cc1ccccc1O	H9c2 protect 58
COc1ccc(-c2cc(C(=O)NNC3=NCCC3)c3c(C)nn(-c4ccccc4)c3n2)cc1	H9c2 protect 84
COc1cc(CNC(=O)CCCC(=O)c2ccccc2)cc(OC)c1OC	PLC-gamma1 inh 9.9
Nc1ccn([C@@H]2O[C@H](C(=O)N[C@H](Cc3ccccc3)C(=O)N3CCN(CCO)CC3)[C@@H](O)[C@H]2O)c(=O)n1	none (no result: FAS TE block, H9c2 protect)
CC1(C)CC(=O)c2c(oc3cc(O)c(O)cc23)C1	H9c2 protect 89.6
Nc1nc2c(ncn2[C@@H]2O[C@H](C(=O)NCCCc3ccccc3)[C@@H](O)[C@H]2O)c(=O)[nH]1	none (no result: FAS TE block, H9c2 protect)
Cc1cc(-c2n[nH]c(=S)n2N=Cc2ccc(OCc3ccccc3)cc2)n[nH]1	none (no result: FAS TE block, H9c2 protect)
O=C(/C=C1\NC2(CCCC2)Cc2ccccc21)C(=O)N/N=C/c1ccccc1O	H9c2 protect 80
O=S(=O)(Nc1cccc(-c2ccc(N3CCCCCC3)nn2)c1)c1ccc(C(F)(F)F)cc1	none

High-throughput results as filed in PubChem.
